Measurements as given in PubChem BioAssay (NCI).
About 83,000 compounds went through this panel and 20% of them were active in at least one assay; those are over-represented in the sample as a whole.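 Single-concentration screen, 48 h exposure, 96-well plates. Endpoint: percent growth. Below 10 = active.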 Calls of active or inactive are those of the source.

Tests used:
Experiment in all cases: NCI-60 one-dose screen, 48 h (100 = growth as untreated, 0 = no growth, -100 = all killed)
Details in all cases: 10 µM unless noted
SK-MEL-2 melanoma = test system: SK-MEL-2 melanoma
EKVX NSCLC = test system: EKVX NSCLC
SN12C renal = test system: SN12C renal
UO-31 renal = test system: UO-31 renal
TK-10 renal = test system: TK-10 renal
ACHN renal = test system: ACHN renal
A498 renal = test system: A498 renal
CCRF-CEM leukemia = test system: CCRF-CEM leukemia
MOLT-4 leukemia = test system: MOLT-4 leukemia
SR leukemia = test system: SR leukemia
RPMI-8226 leukemia = test system: RPMI-8226 leukemia
OVCAR-8 ovarian = test system: OVCAR-8 ovarian
OVCAR-5 ovarian = test system: OVCAR-5 ovarian
OVCAR-4 ovarian = test system: OVCAR-4 ovarian
SK-OV-3 ovarian = test system: SK-OV-3 ovarian
IGROV1 ovarian = test system: IGROV1 ovarian
OVCAR-3 ovarian = test system: OVCAR-3 ovarian
HS 578T breast = test system: HS 578T breast
NCI/ADR-RES ovarian = test system: NCI/ADR-RES ovarian
T-47D breast = test system: T-47D breast

Measured: growth

O=C(CN1N=C(c2ccc(F)cc2)CCC1=O)Nc1nc2ccccc2s1
inactive: SK-MEL-2 melanoma 92.7% | EKVX NSCLC 24% | SN12C renal 40.2% | TK-10 renal 95.3% | A498 renal 97.8% | MOLT-4 leukemia 33.4% | RPMI-8226 leukemia 26.8% | OVCAR-5 ovarian 16.9% | OVCAR-4 ovarian 35.4% | SK-OV-3 ovarian 73.5% | HS 578T breast 67.6% | T-47D breast 83.3%
active: UO-31 renal -84% | ACHN renal -23.6% | CCRF-CEM leukemia -72.1% | SR leukemia -52.2% | OVCAR-8 ovarian -43% | IGROV1 ovarian -49.5% | OVCAR-3 ovarian -40.6% | NCI/ADR-RES ovarian 6.92%

CC1CCN(CCCCCOc2ccc3oc4ccccc4c(=O)c3c2)CC1
inactive: SK-MEL-2 melanoma 102% | EKVX NSCLC 89% | SN12C renal 69.3% | UO-31 renal 63.1% | TK-10 renal 71.4% | ACHN renal 95.3% | A498 renal 74.4% | CCRF-CEM leukemia 77.1% | MOLT-4 leukemia 53.2% | SR leukemia 47.5% | RPMI-8226 leukemia 60.1% | OVCAR-8 ovarian 81% | OVCAR-5 ovarian 88.4% | OVCAR-4 ovarian 77.3% | SK-OV-3 ovarian 93.9% | IGROV1 ovarian 68.9% | OVCAR-3 ovarian 87.6% | HS 578T breast 70.3% | NCI/ADR-RES ovarian 78.3% | T-47D breast 67.6%

O=C(Nc1cc(=O)[nH]c(=O)[nH]1)C(Cl)Cl
inactive: SK-MEL-2 melanoma 105% | EKVX NSCLC 114% | SN12C renal 98% | UO-31 renal 88.8% | TK-10 renal 101% | ACHN renal 111% | A498 renal 100% | CCRF-CEM leukemia 96% | MOLT-4 leukemia 98.4% | SR leukemia 98.6% | RPMI-8226 leukemia 101% | OVCAR-8 ovarian 102% | OVCAR-5 ovarian 112% | OVCAR-4 ovarian 112% | SK-OV-3 ovarian 107% | IGROV1 ovarian 108% | OVCAR-3 ovarian 113% | HS 578T breast 95.4% | NCI/ADR-RES ovarian 111% | T-47D breast 91.4%

COc1cc2nc3c(=O)n(-c4ccc(C#N)cc4)cnn3c(=O)c2cc1OC
inactive: SK-MEL-2 melanoma 94.4% | EKVX NSCLC 93.9% | SN12C renal 99% | UO-31 renal 83.6% | TK-10 renal 104% | ACHN renal 100% | A498 renal 113% | CCRF-CEM leukemia 143% | MOLT-4 leukemia 91.3% | SR leukemia 94.1% | RPMI-8226 leukemia 115% | OVCAR-8 ovarian 108% | OVCAR-5 ovarian 93.4% | OVCAR-4 ovarian 97% | SK-OV-3 ovarian 101% | IGROV1 ovarian 103% | OVCAR-3 ovarian 92.9% | HS 578T breast 90.8% | NCI/ADR-RES ovarian 100% | T-47D breast 100%

Oc1c(CCl)cc(Cl)cc1Cc1cc(Cl)cc(Cc2cc(Cl)cc(CCl)c2O)c1O
active: SK-MEL-2 melanoma -16.6% | SN12C renal 8.92% | A498 renal -4.67% | RPMI-8226 leukemia 4.65%
inactive: EKVX NSCLC 21% | UO-31 renal 32% | TK-10 renal 17.7% | ACHN renal 22.7% | CCRF-CEM leukemia 13.5% | MOLT-4 leukemia 21% | SR leukemia 40.8% | OVCAR-8 ovarian 16.7% | OVCAR-5 ovarian 79.8% | OVCAR-4 ovarian 48% | SK-OV-3 ovarian 36% | IGROV1 ovarian 37.8% | OVCAR-3 ovarian 19.2% | HS 578T breast 26.1% | NCI/ADR-RES ovarian 14% | T-47D breast 22.1%

COc1ccc(/C(=N\O)c2cc(C)c(OC)c(C)c2)cc1O
inactive: SK-MEL-2 melanoma 37.6% | EKVX NSCLC 51.7% | SN12C renal 39.4% | UO-31 renal 51.6% | TK-10 renal 72% | ACHN renal 31.7% | MOLT-4 leukemia 13.8% | SR leukemia 10.3% | RPMI-8226 leukemia 12.7% | OVCAR-8 ovarian 15.3% | OVCAR-5 ovarian 46.7% | OVCAR-4 ovarian 67% | SK-OV-3 ovarian 51.2% | IGROV1 ovarian 30.3% | OVCAR-3 ovarian 10.1% | HS 578T breast 33.5% | NCI/ADR-RES ovarian 28.6% | T-47D breast 84.9%
active: A498 renal 6.79% | CCRF-CEM leukemia 7.8%

C/C(=C\c1cnc(C)s1)[C@@H]1C[C@@H]2O[C@@H]2CCC[C@H](C)[C@H](O)[C@@H](C)C(=O)C(C)(C)[C@@H](O)CC(=O)O1
active: A498 renal 4.95% | OVCAR-3 ovarian 2.54% | NCI/ADR-RES ovarian 6.61%
inactive: SK-MEL-2 melanoma 27.5% | EKVX NSCLC 44.4% | SN12C renal 54% | UO-31 renal 36.4% | TK-10 renal 44.8% | ACHN renal 52.8% | CCRF-CEM leukemia 30.7% | MOLT-4 leukemia 31.7% | SR leukemia 30% | RPMI-8226 leukemia 23.2% | OVCAR-8 ovarian 48% | OVCAR-5 ovarian 38.9% | OVCAR-4 ovarian 52.5% | SK-OV-3 ovarian 24.4% | IGROV1 ovarian 38.7% | HS 578T breast 39.1% | T-47D breast 33.6%

O=C(N/N=C/C[C@@H]1[C@@H](/C=C/[C@@H](O)COc2cccc(Cl)c2)[C@H](O)C[C@@H]1O)c1ccncc1
inactive: SK-MEL-2 melanoma 102% | EKVX NSCLC 98.4% | SN12C renal 102% | UO-31 renal 89.5% | TK-10 renal 73.2% | ACHN renal 101% | A498 renal 97.9% | CCRF-CEM leukemia 98% | MOLT-4 leukemia 83.7% | SR leukemia 92.3% | RPMI-8226 leukemia 94.5% | OVCAR-8 ovarian 79.9% | OVCAR-5 ovarian 97.4% | OVCAR-4 ovarian 104% | SK-OV-3 ovarian 77% | IGROV1 ovarian 109% | OVCAR-3 ovarian 105% | HS 578T breast 92.5% | NCI/ADR-RES ovarian 102% | T-47D breast 90.8%

C=C1C(=O)O[C@H]2[C@H]1CC/C(COC(=O)c1cn(C)c3ccccc13)=C\CC[C@@]1(C)O[C@@H]21
active: SK-MEL-2 melanoma -60% | EKVX NSCLC -29.1% | SN12C renal -40.3% | UO-31 renal -93.5% | TK-10 renal -75.2% | ACHN renal -82.7% | CCRF-CEM leukemia 1.59% | MOLT-4 leukemia -0.986% | SR leukemia -9.81% | RPMI-8226 leukemia -29.5% | OVCAR-8 ovarian -20.5% | OVCAR-5 ovarian -25.5% | OVCAR-4 ovarian -33.6% | IGROV1 ovarian -47.6% | OVCAR-3 ovarian -72.1% | NCI/ADR-RES ovarian 3.25% | T-47D breast -56.3%
inactive: A498 renal 65.4% | SK-OV-3 ovarian 63% | HS 578T breast 12.7%

O=C(NCc1ccccc1)c1ccc2c(c1)NC(=O)[C@@H]1CCCN21
inactive: SK-MEL-2 melanoma 99% | EKVX NSCLC 101% | SN12C renal 105% | UO-31 renal 90.9% | TK-10 renal 93.8% | ACHN renal 98.7% | A498 renal 70.3% | CCRF-CEM leukemia 116% | MOLT-4 leukemia 113% | SR leukemia 106% | RPMI-8226 leukemia 105% | OVCAR-8 ovarian 106% | OVCAR-5 ovarian 100% | OVCAR-4 ovarian 112% | SK-OV-3 ovarian 111% | IGROV1 ovarian 104% | OVCAR-3 ovarian 101% | HS 578T breast 90.7% | NCI/ADR-RES ovarian 98.3% | T-47D breast 108%

N#Cc1c(-c2ccc(Cl)cc2)cc(-c2cc3ccccc3o2)nc1SCC(=O)c1ccc(Cl)cc1
inactive: SK-MEL-2 melanoma 91% | EKVX NSCLC 116% | SN12C renal 94.2% | UO-31 renal 79.8% | TK-10 renal 139% | ACHN renal 86.9% | A498 renal 111% | CCRF-CEM leukemia 106% | MOLT-4 leukemia 95.1% | SR leukemia 80.2% | RPMI-8226 leukemia 83.6% | OVCAR-8 ovarian 104% | OVCAR-5 ovarian 88.4% | OVCAR-4 ovarian 104% | SK-OV-3 ovarian 103% | IGROV1 ovarian 71.5% | OVCAR-3 ovarian 104% | HS 578T breast 96.3% | NCI/ADR-RES ovarian 97.9% | T-47D breast 108%

Nc1c(C(=O)Nc2cccc3ccccc23)sc2nc3c(cc12)CCCCC3
active: A498 renal -1.52% | CCRF-CEM leukemia 9.18% | OVCAR-3 ovarian -25.2%
inactive: SK-MEL-2 melanoma 50.5% | EKVX NSCLC 40.4% | SN12C renal 43.4% | UO-31 renal 51.9% | TK-10 renal 62.8% | ACHN renal 53.6% | MOLT-4 leukemia 15.9% | SR leukemia 19.9% | RPMI-8226 leukemia 24.9% | OVCAR-8 ovarian 21.4% | OVCAR-5 ovarian 44.1% | OVCAR-4 ovarian 56.6% | SK-OV-3 ovarian 29.1% | IGROV1 ovarian 44.3% | HS 578T breast 30% | NCI/ADR-RES ovarian 20.3% | T-47D breast 46.7%

COc1ccc(-n2cc(-c3ccc(Cl)c(Cl)c3)[nH]c2=O)cc1OC
active: CCRF-CEM leukemia 3.68%
inactive: SK-MEL-2 melanoma 97.7% | EKVX NSCLC 93.6% | SN12C renal 102% | UO-31 renal 95% | TK-10 renal 96.6% | ACHN renal 105% | A498 renal 79.3% | MOLT-4 leukemia 144% | SR leukemia 40.1% | RPMI-8226 leukemia 97.6% | OVCAR-8 ovarian 94.6% | OVCAR-5 ovarian 90% | OVCAR-4 ovarian 89.9% | SK-OV-3 ovarian 101% | IGROV1 ovarian 102% | OVCAR-3 ovarian 111% | HS 578T breast 102% | NCI/ADR-RES ovarian 105% | T-47D breast 92.1%

CC[C@]12C=CCN3CC[C@@]4(c5ccc(OC)cc5N(C)[C@H]4[C@@](O)(C(=O)OC)[C@@H]1OC(=O)CCC(=O)O[C@H]1CC[C@H]4[C@@H]5CC[C@H]6CC(=O)CC[C@]6(C)[C@H]5CC[C@]14C)[C@@H]32
active: SK-MEL-2 melanoma 8.52% | CCRF-CEM leukemia 7.55% | MOLT-4 leukemia 1.58% | SR leukemia -10.4% | RPMI-8226 leukemia 0.329% | T-47D breast 8.78%
inactive: EKVX NSCLC 21.2% | SN12C renal 24.8% | UO-31 renal 13.3% | TK-10 renal 21.2% | ACHN renal 19.1% | A498 renal 12.3% | OVCAR-8 ovarian 25.7% | OVCAR-5 ovarian 34.6% | OVCAR-4 ovarian 36.6% | SK-OV-3 ovarian 35.3% | IGROV1 ovarian 28.6% | OVCAR-3 ovarian 23.8% | HS 578T breast 43.4% | NCI/ADR-RES ovarian 25.4%

CCCCc1ccc(N=Nc2ccc(OCC[N+](C)(C)C)cc2)cc1
inactive: SK-MEL-2 melanoma 93.6% | EKVX NSCLC 85.1% | SN12C renal 31% | UO-31 renal 88.1% | TK-10 renal 31.3% | ACHN renal 67% | A498 renal 67.5% | CCRF-CEM leukemia 62.4% | MOLT-4 leukemia 57.2% | SR leukemia 76% | RPMI-8226 leukemia 17.8% | OVCAR-8 ovarian 26.8% | OVCAR-5 ovarian 76.2% | OVCAR-4 ovarian 71.8% | SK-OV-3 ovarian 74.8% | IGROV1 ovarian 19.2% | OVCAR-3 ovarian 30.2% | HS 578T breast 72.3% | NCI/ADR-RES ovarian 104% | T-47D breast 88.7%
